Inconclusive results are not listed. Active and inactive are the calls of the source. The call rests on the fitted dose curve; in most records, active means well fitted cell-killing curve with a large enough effect; inconclusive means small, poorly fitted or top-dose-only effect, or effect the other way; inactive means flat fitted curve, though single readings scatter. Where a SMILES comes first, the peptide text is derived from it. [ ]: non-standard residue; d: D form. ξ: configuration not given here. ξTyr(βOH) = NC(C(=O)O)C(O)c1ccc(O)cc1
Columns and labels:
Experiment in all cases: Primary qHTS to identify gynecologic anti-cancer compounds using libraries of approved drugs and bioactive compounds (AID 1345084); further: nearly all actives have a fitted effect of over 55% in size
Conditions in all cases: Gynecologic cancer cell panel viability, ATPlite luminescence, 48 h; series mostly up to 57.5 µM
OV90 = system: OV90
Method in brief: (§1)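 Luminescence from the ATPlite ATP-monitoring reagent indicates viable cell number; lower signal means cytotoxicity. Cells received compound 16 h after seeding and were exposed for 48 h across five concentrations.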

PA-1 = system: PA-1
Method in brief: as §1

Tov-21-G = system: Tov-21-G
Method in brief: as §1

Tov112D = system: Tov112D
Method in brief: as §1
On the % scale 0 is the no-effect control and ±100 the full control effect.

O=C(/C=C/c1ccc(O)cc1)O[C@@H]1C[C@@](O)(C(=O)O)C[C@@H](O)[C@@H]1O
inactive: Potency (OV90) | Potency (PA-1) | Potency (Tov-21-G) | Potency (Tov112D)

C[C@@H]1O[C@@H](O[C@H]2[C@H](O)[C@@H](O)[C@H](OC(=O)[C@]34CCC(C)(C)C[C@H]3C3=CCC5[C@@]6(C)CC[C@H](O[C@@H]7O[C@H](C(=O)O)[C@@H](O)[C@H](O)[C@H]7O)C(C)(C)C6CC[C@@]5(C)[C@]3(C)CC4)O[C@@H]2CO)[C@H](O)[C@H](O)[C@H]1O (stereo not given in full)
inactive: activity change, negative = cytotoxicity (OV90) -2.03% [at 11.6 µM] | activity change, negative = cytotoxicity (PA-1) -21.3% [at 11.6 µM] | activity change, negative = cytotoxicity (Tov-21-G) -3.13% [at 11.6 µM] | activity change, negative = cytotoxicity (Tov112D) -16.2% [at 11.6 µM]

COc1ccc([C@H]2OC[C@H]3[C@@H]2CO[C@@H]3c2ccc(O[C@@H]3O[C@H](CO)C(O)[C@H](O)[C@H]3O)c(OC)c2)cc1OC (stereo not given in full)
inactive: Potency (OV90) | Potency (PA-1) | Potency (Tov-21-G) | Potency (Tov112D)

O=C(Nc1ccccc1)Nc1ccc(-c2ccc(C(=O)C3CCCC3C(=O)O)cc2)cc1 (stereo not given)
inactive: Potency (OV90) | Potency (PA-1) | Potency (Tov-21-G) | Potency (Tov112D)

Cc1c(Cc2ccc3ccccc3n2)c2cc(F)ccc2n1CC(=O)O
inactive: Potency (OV90) | Potency (PA-1) | Potency (Tov-21-G) | Potency (Tov112D)

C[C@@H]1O[C@@H](O[C@@H]2\C=C/C=C\C=C/C=C\C[C@H](C)OC(=O)/C=C\[C@H]3O[C@@H]3C[C@H](O)C[C@]3(O)C[C@@H](O)[C@@H](C(=O)O)[C@H](C2)O3)[C@H](O)[C@H](N)[C@@H]1O
inactive: Potency (OV90) | Potency (PA-1) | Potency (Tov-21-G) | Potency (Tov112D)

CC(C)CC[C@@H](O)[C@](C)(O)[C@H]1CC[C@@]2(O)C3=CC(=O)[C@@H]4C[C@@H](O)[C@@H](O)C[C@]4(C)[C@H]3CC[C@]12C
inactive: Potency (OV90) | Potency (PA-1) | Potency (Tov-21-G) | Potency (Tov112D)

Cc1ccc(-c2c(-c3nn(C)c4ncnc(N5CCC(N6CCCCC6)C5)c34)cnn2C)cc1 (stereo not given)
inactive: Potency (OV90) | Potency (PA-1) | Potency (Tov-21-G) | Potency (Tov112D)

CC(NC(=O)[C@H](Cc1ccccc1)NC(=O)OCc1ccccc1)C(=O)CF (stereo not given in full)
inactive: Potency (OV90) | Potency (PA-1) | Potency (Tov-21-G) | Potency (Tov112D)

C/C=C(\C)C(=O)OC[C@H]1O[C@@H](O[C@H]2[C@@H](O[C@H]3O[C@H](CO)[C@@H](O)[C@H](O)[C@H]3O[C@@H]3O[C@H](CO)[C@@H](O)[C@H](O)[C@H]3O)O[C@H](COC(=O)/C(C)=C/C)[C@@H](O)[C@@H]2O)[C@H](O)[C@@H](O)[C@@H]1O
inactive: activity change, negative = cytotoxicity (OV90) 4.16% [at 11.6 µM] | activity change, negative = cytotoxicity (PA-1) 4.96% [at 11.6 µM] | activity change, negative = cytotoxicity (Tov-21-G) -10% [at 11.6 µM] | activity change, negative = cytotoxicity (Tov112D) -8.88% [at 11.6 µM]

COc1cc(CO)cc(OC)c1O[C@@H]1O[C@H](CO)[C@@H](O)[C@H](O)[C@H]1O
inactive: Potency (OV90) | Potency (PA-1) | Potency (Tov-21-G) | Potency (Tov112D)

C=C(C)[C@H]1CC[C@]2(C(=O)O)CC[C@]3(C)C(CCC4[C@@]5(C)CCC(=O)C(C)(C)C5CC[C@]43C)C12 (stereo not given in full)
inactive: Potency (OV90) | Potency (PA-1) | Potency (Tov-21-G) | Potency (Tov112D)

COc1ccc(C2COc3cc(O)ccc3C2)c(O)c1OC (stereo not given)
inactive: Potency (OV90) | Potency (PA-1) | Potency (Tov-21-G) | Potency (Tov112D)

COc1ccc(OC)c(C2C(C#N)=C(N)Oc3n[nH]c(-c4ccc5ccccc5c4)c32)c1 (stereo not given)
inactive: Potency (OV90) | Potency (PA-1) | Potency (Tov-21-G) | Potency (Tov112D)

C=C[C@@](C)(CCC=C(C)C)O[C@@H]1O[C@H](CO[C@@H]2OC[C@H](O)[C@H](O)[C@H]2O)[C@@H](O)[C@H](O)[C@H]1O
inactive: Potency (OV90) | Potency (PA-1) | Potency (Tov-21-G) | Potency (Tov112D)

CC(C)=CCC/C(C)=C/CO[C@@H]1O[C@H](CO[C@@H]2O[C@@H](CO)[C@H](O)[C@H]2O)[C@@H](O)[C@H](O)[C@H]1O
inactive: Potency (OV90) | Potency (PA-1) | Potency (Tov-21-G) | Potency (Tov112D)

COc1cc(C2Oc3c(OC)cc(CCCO)cc3C2CO)ccc1O (stereo not given)
inactive: Potency (OV90) | Potency (PA-1) | Potency (Tov-21-G) | Potency (Tov112D)

CC(O)C1NC(=O)C2CCCN2C1=O (stereo not given)
inactive: Potency (OV90) | Potency (PA-1) | Potency (Tov-21-G) | Potency (Tov112D)

CC(C)C1NC(=O)CNC(=O)C2CCCN2C(=O)C(Cc2c[nH]c3ccccc23)NC(=O)CNC(=O)C(C(O)c2ccc(O)cc2)NC(=O)CNC1=O (stereo not given) (cyclo(G[ξTyr(βOH)]GWPGV); configuration not given here)
inactive: Potency (OV90) | Potency (PA-1) | Potency (Tov-21-G) | Potency (Tov112D)

C=C(CO)C(=O)O[C@H]1C[C@@]23O[C@@H]2CC/C(=C/[C@H]2OC(=O)C(=C)[C@H]12)CO[C@H]3O
inactive: Potency (OV90) | Potency (PA-1) | Potency (Tov-21-G) | Potency (Tov112D)
